Results filed as inconclusive are left out. Activity calls are given as the source filed them. Unless noted, calls come from the whole dose curve; as a rule, active = well fitted inhibition curve with a large enough effect; inconclusive = small, poorly fitted or top-dose-only effect; inactive = flat fitted curve, though single readings scatter.

The results in this text go back to PubChem BioAssay (NCATS).

The nature of test [1]: qHTS drug screen for cell cycle checkpoint inhibitors in PARPi-resistant BRCA-mutant ovarian cancer cell lines. (AID 1963452; calls by dose curve). The conditions noted are these: PEO1/OlaR viability, CellTiter-Glo luminescence, 96 h, stronger effect = lower value. The essentials:
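PEO1, PEO4 and PEO1/OlaR ovarian cancer cells, 600 per well, exposed 96 h at 37C to a dilution series. Viability read by CellTiter-Glo luminescence, normalized to DMSO and empty wells; activity summarized as Z-AUC.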
Background: Quantitative high-throughput screening tests each substance at several concentrations.

Test [2] is described as follows: qHTS for identification of novel therapeutic agents for treatment of microphthalmiaassociated transcription factor (MiT) renal cell carcinoma (RCC) (AID 1963991). The conditions noted are these: CellTiter-Glo, 48 h, stronger effect = lower value. The essentials:
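Curves over 11 concentrations were fitted to CellTiter-Glo luminescence, scaled between empty wells (0%) and DMSO (100%) viability. Cells were UOK109, UOK124 and UOK145 TFE3-fusion RCC lines at 500/well, exposed 48 hours at 37 C.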

Test [3] in a line: qHTS profiling for inhibitors of Plasmodium falciparum proliferation (AID 504749).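 For activity, negative = inhibition: 0% = DMSO vehicle and full inhibition = artemisinin control.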 Note: nearly all actives have a fitted effect of over 60% in size. Note: potency is the fitted concentration of half-maximal effect. The conditions noted are these: P. falciparum in erythrocytes, SYBR Green DNA, 72 h, at 28.7 µM (top of the series). The procedure, abridged: (§1)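 P. falciparum-infected erythrocytes (0.3% parasitemia, 2.5% hematocrit) incubated with compound 72 h at 37 C, 5% CO2. Parasite DNA detected by SYBR Green after lysis, overnight at room temperature; normalised to 0.29 uM artemisinin and DMSO.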

Another test relates to 3D7. The description is as above. As to conditions: P. falciparum in erythrocytes, SYBR Green DNA, 72 h; series mostly up to 28.7 µM. The procedure, abridged:
as §1

Another test concerns 7G8. The test is described as above. As to conditions: P. falciparum in erythrocytes, SYBR Green DNA, 72 h; series mostly up to 28.7 µM. The essentials:
as §1

A further test deals with AA1029. The test is described as above. The conditions noted are these: P. falciparum in erythrocytes, SYBR Green DNA, 72 h; series mostly up to 28.7 µM. The essentials:
as §1

The test system of a further test is AS120. Described as above. As to conditions: P. falciparum in erythrocytes, SYBR Green DNA, 72 h; series mostly up to 28.7 µM. The essentials:
as §1

The subject of the next test is ATS189. Described as above. The conditions noted are these: P. falciparum in erythrocytes, SYBR Green DNA, 72 h; series mostly up to 28.7 µM. The procedure, abridged:
as §1

For another test, the system named is ATS95. The test is described as above. The conditions noted are these: P. falciparum in erythrocytes, SYBR Green DNA, 72 h; series mostly up to 28.7 µM. The procedure, abridged: as §1
Another test has as its system C2A. Described as above. As to conditions: P. falciparum in erythrocytes, SYBR Green DNA, 72 h; series mostly up to 28.7 µM. The essentials:
as §1

For a further test, the system named is CP185. The description is as above. As to conditions: P. falciparum in erythrocytes, SYBR Green DNA, 72 h; series mostly up to 28.7 µM. The procedure, abridged: as §1
The next test has as its system CP191. Described as above. The conditions noted are these: P. falciparum in erythrocytes, SYBR Green DNA, 72 h; series mostly up to 28.7 µM. The essentials: as §1
The test system of another test is CP192. The description is as above. The conditions noted are these: P. falciparum in erythrocytes, SYBR Green DNA, 72 h; series mostly up to 28.7 µM. The procedure, abridged: as §1
In another test the test system is CP194. Described as above. As to conditions: P. falciparum in erythrocytes, SYBR Green DNA, 72 h; series mostly up to 28.7 µM. The procedure, abridged:
as §1

The next test has as its system CP201. The test is described as above. As to conditions: P. falciparum in erythrocytes, SYBR Green DNA, 72 h; series mostly up to 28.7 µM. The essentials:
as §1

For a further test, the system named is CP203. The test is described as above. As to conditions: P. falciparum in erythrocytes, SYBR Green DNA, 72 h; series mostly up to 28.7 µM. The procedure, abridged:
as §1

For another test, the system named is CP211. Described as above. The conditions noted are these: P. falciparum in erythrocytes, SYBR Green DNA, 72 h; series mostly up to 28.7 µM. The essentials: as §1
For another test, the system named is CP215. Described as above. The conditions noted are these: P. falciparum in erythrocytes, SYBR Green DNA, 72 h; series mostly up to 28.7 µM. The essentials:
as §1

In a further test the test system is CP217. The test is described as above. As to conditions: P. falciparum in erythrocytes, SYBR Green DNA, 72 h; series mostly up to 28.7 µM. The procedure, abridged:
as §1

Another test relates to CP237. Described as above. As to conditions: P. falciparum in erythrocytes, SYBR Green DNA, 72 h; series mostly up to 28.7 µM. The procedure, abridged: as §1
The mark [4] stands for this setting: measured here: PEO1 parental Z-AUC.
Setting [5] is: TFE3-RCC UOK109 viability, measured here: UOK109 Z-AUC.
Where [6] appears, read: TFE3-RCC viability, measured here: UOK124 Z-AUC.
Setting [7] is: TFE3-RCC viability, measured here: UOK145 Z-AUC.

As for `CCCN[C@H]1CCc2nc(N)sc2C1`, the figures for the Z-AUC in [1], in [1] (setting [4]) and in test [1] (measured here: PEO4 Z-AUC) were -0.0876 (inactive), -1.06 and -0.574, respectively. Also, the z-score was 0.498 in test [2] (setting [5]), 0.618 in test [2] (setting [6]) and 0.718 in test [2] (setting [7]). The values for the activity, negative = inhibition in [3] (parasite line A) and in [3] (parasite line B) were 16.7% (inactive) and 18.6% (inactive), respectively. Also, the Potency entry in the test with 3D7, in the test on 7G8, in the test with AA1029, with AS120, in the test on ATS189 and in the test with ATS95 was “inactive” each time. The Potency entry with C2A, with CP185, in the test on CP191, in the test on CP192, in the test with CP194 and with CP201 was “inactive” throughout. Moreover, the Potency entry in the test on CP203, with CP211, with CP215, with CP217 and in the test with CP237 was “inactive” each time.
Consider `C[C@]12C=CC(=O)C=C1CC[C@@H]1[C@@H]2C(=O)C[C@@]2(C)[C@H]1CC[C@]2(O)C(=O)CO`, for which the Z-AUC was -0.919 (inactive) in test [1], -0.762 in test [1] (setting [4]) and -0.828 in test [1] (measured here: PEO4 Z-AUC). Also, the z-score in test [2] (setting [5]) was 1.31; in [2] (setting [6]) it was 1.23; in test [2] (setting [7]) it was -3.21. Further, the activity, negative = inhibition was 9.08% (inactive) in [3] (parasite line A) and 14.6% (inactive) in test [3] (parasite line B). Also, the Potency entry with 3D7, in the test on 7G8, with AA1029, with AS120, in the test on ATS189 and with ATS95 was “inactive” each time. Further, the Potency entry in the test on C2A, in the test with CP185, in the test on CP191, with CP192, in the test on CP194 and with CP201 was “inactive” throughout. Moreover, the Potency result in the test on CP211, in the test with CP215, with CP217 and in the test with CP237 was “inactive” throughout.
For the molecule `CC(C)(C#N)c1cc(Cn2cncn2)cc(C(C)(C)C#N)c1`, the Z-AUC in test [1] is 1.1 (inactive); in [1] (setting [4]) it was 1.39; in test [1] (measured here: PEO4 Z-AUC), 1.04. For the same molecule, the z-score came out at 0.558 in test [2] (setting [5]), 0.63 in test [2] (setting [6]) and 0.487 in [2] (setting [7]). Moreover, the activity, negative = inhibition was 5.33% (inactive) in test [3] (parasite line A) and 14.1% (inactive) in test [3] (parasite line B). In addition, the Potency result with 3D7, in the test on 7G8, with AA1029, in the test on AS120, in the test with ATS189 and in the test on ATS95 was “inactive” throughout. For the same molecule, the Potency entry in the test with C2A, with CP185, in the test with CP191, with CP192, with CP194 and in the test with CP201 was “inactive” each time. Moreover, the Potency result in the test with CP211, in the test with CP215, in the test on CP217 and in the test on CP237 was “inactive” throughout.
As to `N[C@@H](Cc1ccc(O)c(O)c1)C(=O)O`, the Z-AUC in test [1] was -0.0147 (inactive); in test [1] (setting [4]), 0.128; in [1] (measured here: PEO4 Z-AUC) it was 0.735. For the same molecule, the z-score is 0.912 in [2] (setting [5]), 0.453 in [2] (setting [6]) and 0.282 in test [2] (setting [7]). Further, the Potency entry in the test on CP192, with CP194, with CP201, with CP211 and in the test on CP215 was “inactive” in each case.
Consider `O=c1oc2c(O)c(O)cc3c(=O)oc4c(O)c(O)cc1c4c23`, for which the figures for the Z-AUC in [1], in test [1] (setting [4]) and in [1] (measured here: PEO4 Z-AUC) were 0.559 (inactive), 0.754 and 0.513, respectively. The z-score in test [2] (setting [5]) turned out to be 1.02; in test [2] (setting [6]), 0.807; in test [2] (setting [7]) it was 0.717. For the same molecule, the Potency was 1000 nM (active) in the test on 3D7, 2820 nM (active) in the test on 7G8, 1410 nM (active) with AS120 and 2000 nM (active) with CP237. Moreover, the Potency entry in the test on AA1029, with CP185, in the test on CP191 and with CP203 was “inactive” throughout.
`CC(C)C1CCC(C(=O)N[C@H](Cc2ccccc2)C(=O)O)CC1` (some centres undefined): the Z-AUC in [1] was 1.31 (inactive); in test [1] (setting [4]), 1.43; in test [1] (measured here: PEO4 Z-AUC) it was 0.601. The figures for the z-score in [2] (setting [5]), in test [2] (setting [6]) and in test [2] (setting [7]) were 0.399, 0.0648 and 0.384, respectively.
